According to PubChem BioAssay AID1159580 (chemical genetic matrix, 2015):
Hit rate of the full screen: of about 5,500 compounds, about 2,000 (36%) were called active. Another 18% or so got no clear call; they are omitted. No stated cut-off is given here; in the data, active means normalized growth mostly below about 0.91 (no sharp cut-off); inconclusive means no clear call, values can overlap the other calls; inactive means mostly above about 0.92. The list shows a part of the results.

Test: chemical genetic growth profiling, strain panel (AID 1159580);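 further: tested at 20 µM; growth read once vehicle control cultures reached saturation at 30 °C; 1 = growth at the plate median or of vehicle wells; lower values mean less growth of the strain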
Details: growth OD

Measured: normalized growth

C=CCC1(C(C)CCC)C(=O)N=C(S)NC1=O (configuration not stated)
inactive: S. cerevisiae deletion strains, locus YJR075W, strain HOC1, hits give low values 1.04 | S. cerevisiae deletion strains, locus YKL009W, strain mrt4, hits give low values 0.963 | S. cerevisiae deletion strains, locus YKL068W, hits give low values 0.969 | S. cerevisiae deletion strains, locus YKL085W, strain MDH1 (second series), hits give low values 0.983 | S. cerevisiae deletion strains, locus YKL085W, strain MDH1, hits give low values 0.983 | S. cerevisiae deletion strains, locus YKL160W, strain elf1, hits give low values 0.972 | S. cerevisiae deletion strains, locus YKL190W, strain CNB1, hits give low values 0.992 | S. cerevisiae deletion strains, locus YKR001C, strain vps1, hits give low values 0.993 | S. cerevisiae deletion strains, locus YKR026C, strain gcn3, hits give low values 0.925 | S. cerevisiae deletion strains, locus YKR091W, strain srl3, hits give low values 0.978 | S. cerevisiae deletion strains, locus YLL001W, strain dnm1, hits give low values 0.942 | S. cerevisiae deletion strains, locus YLL026W, hits give low values 0.994 | S. cerevisiae deletion strains, locus YLL041C, strain sdh2, hits give low values 0.974 | S. cerevisiae deletion strains, locus YLR027C, strain aat2, hits give low values 0.979 | S. cerevisiae deletion strains, locus YLR039C, strain RIC1, hits give low values 0.891 | S. cerevisiae deletion strains, locus YLR058C, strain SHM2, hits give low values 0.988 | S. cerevisiae deletion strains, locus YLR102C, strain apc9, hits give low values 0.966 | S. cerevisiae deletion strains, locus YLR113W, strain HOG1, hits give low values 0.977 | S. cerevisiae deletion strains, locus YLR221C, strain rsa3, hits give low values 1 | S. cerevisiae deletion strains, locus YLR258W, strain gsy2, hits give low values 0.967 | S. cerevisiae deletion strains, locus YLR262C, strain YPT6 (second series), hits give low values 0.905 | S. cerevisiae deletion strains, locus YLR262C, strain YPT6, hits give low values 0.853 | S. cerevisiae deletion strains, locus YLR268W, strain sec22, hits give low values 0.992 | S. cerevisiae deletion strains, locus YLR320W, strain mms22, hits give low values 1.01 | S. cerevisiae deletion strains, locus YLR330W, strain CHS5, hits give low values 0.979 | S. cerevisiae deletion strains, locus YLR342W, strain FKS1 (second series), hits give low values 0.916 | S. cerevisiae deletion strains, locus YLR342W, strain FKS1, hits give low values 0.978 | S. cerevisiae deletion strains, locus YLR357W, strain rsc2, hits give low values 0.978 | S. cerevisiae deletion strains, locus YLR370C, strain arc18, hits give low values 0.99 | S. cerevisiae deletion strains, locus YLR371W, strain rom2, hits give low values 0.957 | S. cerevisiae deletion strains, locus YLR384C, strain iki3, hits give low values 0.944 | S. cerevisiae deletion strains, locus YLR418C, strain cdc73, hits give low values 1.04 | S. cerevisiae deletion strains, locus YML016C, strain PPZ1, hits give low values 0.994 | S. cerevisiae deletion strains, locus YML032C, strain rad52, hits give low values 0.957 | S. cerevisiae deletion strains, locus YML120C, strain ndi1, hits give low values 0.988 | S. cerevisiae deletion strains, locus YML124C, strain tub3, hits give low values 0.981 | S. cerevisiae deletion strains, locus YMR058W, strain fet3, hits give low values 0.977 | S. cerevisiae deletion strains, locus YMR078C, strain ctf18, hits give low values 0.972 | S. cerevisiae deletion strains, locus YMR125W, strain sto1, hits give low values 0.923 | S. cerevisiae deletion strains, locus YMR129W, hits give low values 0.978 | S. cerevisiae deletion strains, locus YMR205C, strain PFK2, hits give low values 0.965 | S. cerevisiae deletion strains, locus YMR223W, strain ubp8, hits give low values 0.979 | S. cerevisiae deletion strains, locus YMR231W, strain pep5, hits give low values 0.963 | S. cerevisiae deletion strains, locus YMR263W, strain SAP30, hits give low values 1.01 | S. cerevisiae deletion strains, locus YMR307W, strain GAS1, hits give low values 1.02 | S. cerevisiae deletion strains, locus YNL067W, strain RPL9B, hits give low values 1.02 | S. cerevisiae deletion strains, locus YNL071W, strain lat1, hits give low values 1 | S. cerevisiae deletion strains, locus YNL128W, strain TEP1, hits give low values 1.01 | S. cerevisiae deletion strains, locus YNL153C, strain GIM3, hits give low values 1.03 | S. cerevisiae deletion strains, locus YNL183C, strain NPR1, hits give low values 0.929 | S. cerevisiae deletion strains, locus YNL209W, strain ssb2, hits give low values 0.976 | S. cerevisiae deletion strains, locus YNL233W, strain BNI4, hits give low values 1.03 | S. cerevisiae deletion strains, locus YNL248C, strain rpa49, hits give low values 0.914 | S. cerevisiae deletion strains, locus YNL250W, strain rad50, hits give low values 0.963 | S. cerevisiae deletion strains, locus YNL271C, strain bni1, hits give low values 0.98 | S. cerevisiae deletion strains, locus YNL298W, strain CLA4, hits give low values 0.978 | S. cerevisiae deletion strains, locus YNL307C, strain MCK1, hits give low values 0.961 | S. cerevisiae deletion strains, locus YNL322C, strain KRE1 (second series), hits give low values 0.969 | S. cerevisiae deletion strains, locus YNL322C, strain KRE1, hits give low values 0.989 | S. cerevisiae deletion strains, locus YNR049C, strain mso1, hits give low values 0.97 | S. cerevisiae deletion strains, locus YNR052C, strain pop2, hits give low values 0.995 | S. cerevisiae deletion strains, locus YOL006C, strain TOP1, hits give low values 1.06 | S. cerevisiae deletion strains, locus YOL012C, strain htz1 1.08 | S. cerevisiae deletion strains, locus YOL147C, strain pex11, hits give low values 0.99 | S. cerevisiae deletion strains, locus YOR001W, strain rrp6, hits give low values 0.952 | S. cerevisiae deletion strains, locus YOR061W, strain CKA2, hits give low values 0.99 | S. cerevisiae deletion strains, locus YOR069W, strain VPS5, hits give low values 0.974 | S. cerevisiae deletion strains, locus YOR070C, strain gyp1, hits give low values 0.991 | S. cerevisiae deletion strains, locus YOR080W, strain dia2, hits give low values 0.959 | S. cerevisiae deletion strains, locus YOR083W, strain WHI5, hits give low values 0.976 | S. cerevisiae deletion strains, locus YOR106W, strain vam3, hits give low values 0.941 | S. cerevisiae deletion strains, locus YOR136W, strain idh2, hits give low values 0.993 | S. cerevisiae deletion strains, locus YOR144C, strain elg1, hits give low values 0.991 | S. cerevisiae deletion strains, locus YOR184W, strain ser1, hits give low values 0.949 | S. cerevisiae deletion strains, locus YOR231W, strain MKK1, hits give low values 0.984 | S. cerevisiae deletion strains, locus YOR265W, strain rbl2, hits give low values 0.976 | S. cerevisiae deletion strains, locus YOR270C, strain vph1, hits give low values 0.912 | S. cerevisiae deletion strains, locus YOR290C, strain snf2, hits give low values 0.996 | S. cerevisiae deletion strains, locus YOR316C, strain cot1, hits give low values 0.981 | S. cerevisiae deletion strains, locus YPL051W, strain arl3, hits give low values 0.979 | S. cerevisiae deletion strains, locus YPL055C, strain LGE1, hits give low values 1.02 | S. cerevisiae deletion strains, locus YPL078C, strain atp4, hits give low values 0.937 | S. cerevisiae deletion strains, locus YPL106C, strain sse1, hits give low values 0.988 | S. cerevisiae deletion strains, locus YPL240C, strain hsp82, hits give low values 0.97 | S. cerevisiae deletion strains, locus YPL241C, strain CIN2, hits give low values 0.99 | S. cerevisiae deletion strains, locus YPL256C, strain CLN2, hits give low values 0.996 | S. cerevisiae deletion strains, locus YPR119W, strain clb2, hits give low values 0.99 | S. cerevisiae deletion strains, locus YPR141C, strain kar3, hits give low values 0.977 | S. cerevisiae deletion strains, locus YPR163C, strain tif3, hits give low values 0.985 | S. cerevisiae deletion strains, locus YPR167C, strain met16, hits give low values 0.981 | S. cerevisiae deletion strains, strain wtn01, hits give low values 0.98 | S. cerevisiae strains, strain wild type, hits give low values 0.986
